Several values for one entry are separate records, joined by “and”; a condition that tells them apart may be missing. Identical values can stand only once. Records with an inconclusive call do not appear. Values without a mark were called inactive. Activity calls are given as the source filed them. Calls come from the whole dose curve; as a rule, active = well fitted inhibition curve with a large enough effect; inconclusive = small, poorly fitted or top-dose-only effect; inactive = no such curve, though single readings can be large or run the other way.
Test: Primary qHTS for inhibitors of nuclear receptor binding SET domain protein 2 (NSD2) in an RCH-ACV wild type WT cells (2C) (AID 1645877); note: nearly all actives have a fitted effect of over 70% in size
Details: RCH-ACV (leukaemia line) NSD2 WT (2C) viability, CellTiter-Glo, 72 h; series mostly up to 44.9 µM; activity change, negative = cell killing: at the top concentration
% is set by controls: 0 for no effect and ±100 for the full control effect; potency is the fitted concentration of half-maximal effect.

SMILES	Potency	activity change, negative = cell killing	outcome
O=c1[nH]c(=O)n([C@H]2C[C@H](O)[C@@H](CO)O2)cc1I	2.99 µM (active) and 662 nM (active)	–	–
Nc1ccc(S(=O)(=O)c2ccc(N)cc2)cc1	–	6.02%	–
CC(=O)Nc1ccccc1	–	–	inactive
C[N+]1(C)CCCC(OC(=O)C(O)(c2ccccc2)c2ccccc2)C1 (stereo not given)	–	-4.59%	–
NS(=O)(=O)c1cc2c(cc1C(F)(F)F)NCNS2(=O)=O	–	-6.55%	–
NS(=O)(=O)c1cc(-c2nn[nH]n2)c(NCc2cccs2)cc1Cl	–	–	inactive
Cc1ncc(CO)c(CN)c1O	–	3.03%	–
CCCCCOC(=O)Nc1nc(=O)n([C@@H]2O[C@H](C)[C@@H](O)[C@H]2O)cc1F	inactive	–	–
CCCCCC(N)=O	–	-17.6%	–
CC(C)CCOC(=O)c1ccc(N(C)C)cc1	–	-1.62%	–
NC(=O)CC[C@@H](N)C(=O)O	–	-2.08%	–
CN[C@@H]1[C@H](O)[C@H](NC)[C@H]2O[C@@]3(O)C(=O)C[C@@H](C)O[C@H]3O[C@@H]2[C@H]1O	–	–	inactive
CN1CCN(C(=O)C2CCCCC2)CC1	–	–	inactive
O=C(Cn1ccnc1[N+](=O)[O-])NCc1ccccc1	–	-6.71%	–
NS(=O)(=O)c1ccc(NC(=O)CCC(=O)O)cc1	–	–	inactive
CC(O)CCCCn1c(=O)c2c(ncn2C)n(C)c1=O (stereo not given)	–	-1.46%	–
CC(=O)Nc1cccc(O)c1	–	-0.789%	–
Cc1cc(C)nc(NS(=O)(=O)c2ccc(N)cc2)n1	–	-4.43%	–
CN/C(=C\[N+](=O)[O-])NCCSCc1csc(CN(C)C)n1	–	1.4%	–
CN1C[C@@H]2C[C@H]1CN2c1cc2c(cc1F)c(=O)c(C(=O)O)cn2C1CC1	–	-16.1% [at 17.3 µM]	–
